Source: PubChem BioAssay AID1159580 (chemical genetic matrix, 2015)
The campaign covered roughly 5,500 compounds. About 2,000 (36%) were called active. About 18% were inconclusive and are not listed. Cut-off read from the data, not from the text of the source: active = normalized growth mostly below about 0.91 (no sharp cut-off); inconclusive = no clear call, values can overlap the other calls; inactive = mostly above about 0.92. Some of the results follow.

Test: chemical genetic growth profiling, strain panel (AID 1159580);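 note: tested at 20 µM; growth read once vehicle control cultures reached saturation at 30 °C; 1 = growth at the plate median or of vehicle wells; lower values mean less growth of the strain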
Settings: growth OD

Measured: normalized growth

CCOC(=O)C(Cc1ccc(O)cc1)NC(C)=O (configuration not stated)
inactive: S. cerevisiae deletion strains, locus YJR075W, strain HOC1, stronger effect = lower value 1.01 | S. cerevisiae deletion strains, locus YKL009W, strain mrt4, stronger effect = lower value 0.996 | S. cerevisiae deletion strains, locus YKL068W, stronger effect = lower value 1 | S. cerevisiae deletion strains, locus YKL085W, strain MDH1 (second series), stronger effect = lower value 1 | S. cerevisiae deletion strains, locus YKL085W, strain MDH1, stronger effect = lower value 1 | S. cerevisiae deletion strains, locus YKL160W, strain elf1, stronger effect = lower value 1.02 | S. cerevisiae deletion strains, locus YKL190W, strain CNB1, stronger effect = lower value 1.01 | S. cerevisiae deletion strains, locus YKR001C, strain vps1, stronger effect = lower value 0.995 | S. cerevisiae deletion strains, locus YKR026C, strain gcn3, stronger effect = lower value 1 | S. cerevisiae deletion strains, locus YKR091W, strain srl3, stronger effect = lower value 1 | S. cerevisiae deletion strains, locus YLL001W, strain dnm1, stronger effect = lower value 1.01 | S. cerevisiae deletion strains, locus YLL026W, stronger effect = lower value 0.997 | S. cerevisiae deletion strains, locus YLL041C, strain sdh2, stronger effect = lower value 1 | S. cerevisiae deletion strains, locus YLR027C, strain aat2, stronger effect = lower value 1 | S. cerevisiae deletion strains, locus YLR039C, strain RIC1, stronger effect = lower value 1.03 | S. cerevisiae deletion strains, locus YLR058C, strain SHM2, stronger effect = lower value 1.02 | S. cerevisiae deletion strains, locus YLR102C, strain apc9, stronger effect = lower value 1.01 | S. cerevisiae deletion strains, locus YLR113W, strain HOG1, stronger effect = lower value 1.01 | S. cerevisiae deletion strains, locus YLR221C, strain rsa3, stronger effect = lower value 0.987 | S. cerevisiae deletion strains, locus YLR258W, strain gsy2, stronger effect = lower value 1.01 | S. cerevisiae deletion strains, locus YLR262C, strain YPT6 (second series), stronger effect = lower value 0.968 | S. cerevisiae deletion strains, locus YLR262C, strain YPT6, stronger effect = lower value 1.01 | S. cerevisiae deletion strains, locus YLR268W, strain sec22, stronger effect = lower value 1.01 | S. cerevisiae deletion strains, locus YLR320W, strain mms22, stronger effect = lower value 0.994 | S. cerevisiae deletion strains, locus YLR330W, strain CHS5, stronger effect = lower value 1.01 | S. cerevisiae deletion strains, locus YLR342W, strain FKS1 (second series), stronger effect = lower value 1.07 | S. cerevisiae deletion strains, locus YLR342W, strain FKS1, stronger effect = lower value 1.01 | S. cerevisiae deletion strains, locus YLR357W, strain rsc2, stronger effect = lower value 1.01 | S. cerevisiae deletion strains, locus YLR370C, strain arc18, stronger effect = lower value 1 | S. cerevisiae deletion strains, locus YLR371W, strain rom2, stronger effect = lower value 1.02 | S. cerevisiae deletion strains, locus YLR384C, strain iki3, stronger effect = lower value 1 | S. cerevisiae deletion strains, locus YLR418C, strain cdc73, stronger effect = lower value 1 | S. cerevisiae deletion strains, locus YML016C, strain PPZ1, stronger effect = lower value 1.01 | S. cerevisiae deletion strains, locus YML032C, strain rad52, stronger effect = lower value 0.989 | S. cerevisiae deletion strains, locus YML120C, strain ndi1, stronger effect = lower value 1.01 | S. cerevisiae deletion strains, locus YML124C, strain tub3, stronger effect = lower value 0.999 | S. cerevisiae deletion strains, locus YMR058W, strain fet3, stronger effect = lower value 1.01 | S. cerevisiae deletion strains, locus YMR078C, strain ctf18, stronger effect = lower value 1.01 | S. cerevisiae deletion strains, locus YMR125W, strain sto1, stronger effect = lower value 0.995 | S. cerevisiae deletion strains, locus YMR129W, stronger effect = lower value 1.01 | S. cerevisiae deletion strains, locus YMR205C, strain PFK2, stronger effect = lower value 0.997 | S. cerevisiae deletion strains, locus YMR223W, strain ubp8, stronger effect = lower value 0.987 | S. cerevisiae deletion strains, locus YMR231W, strain pep5, stronger effect = lower value 1.01 | S. cerevisiae deletion strains, locus YMR263W, strain SAP30, stronger effect = lower value 1.01 | S. cerevisiae deletion strains, locus YMR307W, strain GAS1, stronger effect = lower value 1.06 | S. cerevisiae deletion strains, locus YNL067W, strain RPL9B, stronger effect = lower value 1.02 | S. cerevisiae deletion strains, locus YNL071W, strain lat1, stronger effect = lower value 1 | S. cerevisiae deletion strains, locus YNL128W, strain TEP1, stronger effect = lower value 1.02 | S. cerevisiae deletion strains, locus YNL153C, strain GIM3, stronger effect = lower value 1.01 | S. cerevisiae deletion strains, locus YNL183C, strain NPR1, stronger effect = lower value 0.879 | S. cerevisiae deletion strains, locus YNL209W, strain ssb2, stronger effect = lower value 0.996 | S. cerevisiae deletion strains, locus YNL233W, strain BNI4, stronger effect = lower value 1.01 | S. cerevisiae deletion strains, locus YNL248C, strain rpa49, stronger effect = lower value 0.999 | S. cerevisiae deletion strains, locus YNL250W, strain rad50, stronger effect = lower value 0.992 | S. cerevisiae deletion strains, locus YNL271C, strain bni1, stronger effect = lower value 0.993 | S. cerevisiae deletion strains, locus YNL298W, strain CLA4, stronger effect = lower value 1.01 | S. cerevisiae deletion strains, locus YNL307C, strain MCK1, stronger effect = lower value 1 | S. cerevisiae deletion strains, locus YNL322C, strain KRE1 (second series), stronger effect = lower value 1.05 | S. cerevisiae deletion strains, locus YNL322C, strain KRE1, stronger effect = lower value 1.01 | S. cerevisiae deletion strains, locus YNR049C, strain mso1, stronger effect = lower value 1.02 | S. cerevisiae deletion strains, locus YNR052C, strain pop2, stronger effect = lower value 0.993 | S. cerevisiae deletion strains, locus YOL006C, strain TOP1, stronger effect = lower value 1.06 | S. cerevisiae deletion strains, locus YOL012C, strain htz1 0.841 | S. cerevisiae deletion strains, locus YOL147C, strain pex11, stronger effect = lower value 0.997 | S. cerevisiae deletion strains, locus YOR001W, strain rrp6, stronger effect = lower value 0.949 | S. cerevisiae deletion strains, locus YOR061W, strain CKA2, stronger effect = lower value 1.02 | S. cerevisiae deletion strains, locus YOR069W, strain VPS5, stronger effect = lower value 1.01 | S. cerevisiae deletion strains, locus YOR070C, strain gyp1, stronger effect = lower value 1 | S. cerevisiae deletion strains, locus YOR080W, strain dia2, stronger effect = lower value 1.01 | S. cerevisiae deletion strains, locus YOR083W, strain WHI5, stronger effect = lower value 1.03 | S. cerevisiae deletion strains, locus YOR106W, strain vam3, stronger effect = lower value 1.04 | S. cerevisiae deletion strains, locus YOR136W, strain idh2, stronger effect = lower value 0.989 | S. cerevisiae deletion strains, locus YOR144C, strain elg1, stronger effect = lower value 1.01 | S. cerevisiae deletion strains, locus YOR184W, strain ser1, stronger effect = lower value 1.01 | S. cerevisiae deletion strains, locus YOR231W, strain MKK1, stronger effect = lower value 0.971 | S. cerevisiae deletion strains, locus YOR265W, strain rbl2, stronger effect = lower value 1 | S. cerevisiae deletion strains, locus YOR270C, strain vph1, stronger effect = lower value 1 | S. cerevisiae deletion strains, locus YOR290C, strain snf2, stronger effect = lower value 1.03 | S. cerevisiae deletion strains, locus YOR316C, strain cot1, stronger effect = lower value 1.02 | S. cerevisiae deletion strains, locus YPL051W, strain arl3, stronger effect = lower value 1.03 | S. cerevisiae deletion strains, locus YPL055C, strain LGE1, stronger effect = lower value 1.01 | S. cerevisiae deletion strains, locus YPL078C, strain atp4, stronger effect = lower value 1.02 | S. cerevisiae deletion strains, locus YPL106C, strain sse1, stronger effect = lower value 1.03 | S. cerevisiae deletion strains, locus YPL240C, strain hsp82, stronger effect = lower value 1 | S. cerevisiae deletion strains, locus YPL241C, strain CIN2, stronger effect = lower value 1.01 | S. cerevisiae deletion strains, locus YPL256C, strain CLN2, stronger effect = lower value 0.93 | S. cerevisiae deletion strains, locus YPR119W, strain clb2, stronger effect = lower value 1.01 | S. cerevisiae deletion strains, locus YPR141C, strain kar3, stronger effect = lower value 0.995 | S. cerevisiae deletion strains, locus YPR163C, strain tif3, stronger effect = lower value 1 | S. cerevisiae deletion strains, locus YPR167C, strain met16, stronger effect = lower value 1 | S. cerevisiae deletion strains, strain wtn01, stronger effect = lower value 1.01 | S. cerevisiae strains, strain wild type, stronger effect = lower value 1.01
